# Data: PubChem BioAssay (NCI)
# Compounds without any hit were thinned out: in the full panel of roughly 83,000, 20% have a hit.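 96-well plates, one dose, 48 hours. Percent growth reported; active if below 10.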 Values without a mark were called inactive. Calls of active or inactive are those of the source.
# Tested on: SN12C renal
# Assay: NCI-60 one-dose screen, 48 h (100 = growth as untreated, 0 = no growth, -100 = all killed)
# Conditions: 10 µM unless noted
row,Structure (SMILES),growth
1,O=c1nc2sc3nc4ccccc4cc3cc-2s1,101%
2,O=c1c(-c2nc3ccccc3[nH]2)cc2ccccc2n1Cc1cn(Cc2ccc(N3CCOCC3)cc2)nn1,49.7%
3,COC(=O)/C(CCC=C(C)C)=C1\[C@@H](OC(C)=O)C[C@@]2(C)[C@H]1CC(=O)[C@H]1[C@@]3(C)CC[C@H](NCc4ccccc4)[C@@H](C)[C@@H]3CC[C@@]12C,87%
4,S=C1CCCC(=S)N1,99.3%
5,CCCCC1COc2cccc3c2N1C=C/C3=C\C(=O)N(C)c1ccccc1 (stereo not drawn),64.9%
6,O=C(Nc1ccc(N2CCNCC2)cc1)c1[nH]ncc1Nc1cc(Oc2ccccc2)ncn1,2.47% (active)
7,COc1cc(C2CC(c3ccc(Nc4nc(NCCO)nc(N5CCOCC5)n4)cc3)=NN2c2cc(Cl)cc(Cl)c2)cc(OC)c1OC (stereo not drawn),65.5%
8,Cc1ccc2sc3c(NCCCNCCO)nc4ccccc4c3c(=O)c2c1,72.8%
9,Nc1nc(N)c2c(n1)NC1(C=C(O)c3ccccc31)C1=C(N2)c2ccccc2C1=O (stereo not drawn),102%
10,O=C(c1nc2ccccc2[nH]1)C1[C@@H](c2cccc(O)c2)C2CC3CCCCC3N2[C@@]12C(=O)Nc1cc(Cl)ccc12 (stereo partly drawn),43.6%
11,Clc1ccc(COc2ccc(Nc3ncnc4onc(-c5ccccc5)c34)cc2)cc1,87.8%
12,CC1(O)COCCCCOc2c(CN)cccc2NC(=O)c2nc(cnc2N)-c2ccc(cc2)S(=O)(=O)C(C)(C)C1 (stereo not drawn),-81.1% (active)
13,O=c1c2cc(F)ccc2sc2c(NCCN3CCCC3)nc3ccccc3c12,70.4%
14,COc1ccc(-c2nocc2-c2cccs2)cc1,103%
15,Cn1c2c(c(=O)[nH]c1=O)NC1=C(C(=O)c3ccccc31)C1(C=C(O)c3ccccc31)N2 (stereo not drawn),108%
16,Cc1c(-c2noc(-c3ccc([N+](=O)[O-])cc3)n2)no[n+]1[O-],98.3%
17,O=C(Nc1ccc(N2CCNCC2)cc1)c1[nH]ncc1Nc1ncnc2sc3c(c12)CCC3,-75.1% (active)
18,COC(=O)/C(CCC=C(C)C)=C1\[C@@H](OC(C)=O)C[C@@]2(C)[C@H]1CC(=O)N[C@H]1[C@@]3(C)CCNC(=O)[C@@H](C)[C@@H]3CC[C@@]12C,98.9%
19,O=C(Nc1ncc(Cc2cccc(C(F)(F)F)c2)s1)C1COc2ccccc2O1 (stereo not drawn),88.8%
20,CCN1C(=O)N(CC)C2Nn3c(s/c(=C\c4ccccc4F)c3=O)=NC21 (stereo not drawn),53.5%

row,Structure (SMILES),growth
1,O=C1/C(=C/c2cccc(O)c2)COc2ccc(O)cc21,73.8%
2,O=C(NCc1ccco1)C1CN(c2ccc(Cl)cc2)N(c2ccc(Cl)cc2)C1=O (stereo not drawn),62.9%
3,CC(=O)c1ccc(NC(=O)Nc2ccc(S(=O)(=O)Nc3ccc(Cl)nn3)cc2)cc1,97.9%
4,O=C(/C=C/c1ccc(Cl)cc1)c1ccc(Nc2nc(NCCO)nc(N3CCOCC3)n2)cc1,88.4%
5,CN(O)c1nc(N(C)O)nc(N2CCOCC2)n1,53.7%
6,C1CCN(c2nc(N3CCCCC3)nc(N3CCOCC3)n2)CC1,96.5%
7,Cn1nc(C(F)(F)F)c(-c2ccc(Cl)c(C(F)(F)F)c2)c1-c1ccc(OCc2ccc(Cl)cc2)cc1O,6.24% (active)
8,CC/C=C\C[C@H](O)C/C=C1/C(=O)C=C[C@@H]1C/C=C\CCCC(=O)OCCS(=O)(=O)c1ccccc1,37.3%
9,O=C(/C=C/c1ccc(F)cc1)c1ccc(Nc2nc(NCCO)nc(Nc3ccc(Cl)cc3)n2)cc1,94%
10,COc1cc(C2C3=C(COC3=O)N(CCO)c3cc4c(cc32)OCCO4)cc(OC)c1O (stereo not drawn),39.8%
11,COc1cc2nc(NC3CCCC3)nc(NC3CCN(C(C)C)CC3)c2cc1OC,97.3%
12,CCCCC1CCc2cccc3c(SCC(=O)N(C)c4ccc(Cl)cc4)cc[n+]1c23 (stereo not drawn),104%
13,CC(=O)c1ccc(Nc2nc(NCCO)nc(Nc3ccc(Cl)cc3)n2)cc1,95.8%
14,NC1C(N)C(N)C1N (stereo not drawn),96.8%
15,Cc1ccc2cccc(Oc3ccc(Nc4ncnc5onc(-c6ccccc6)c45)cc3)c2n1,83.9%
16,COc1cc(C=C2C(=O)N(C)C(=O)N(C)C2=O)cc(CN2CCCCC2)c1O,94%
17,COc1cc2nc(-c3cnc(N(C)C)nc3)nc(NC3CCN(Cc4ccccc4)CC3)c2cc1OC,-87.2% (active)
18,COc1ccc(CCN2C(=O)CCSC2=S)cc1OC,92.3%
19,NCCCNc1nc2ccccc2c2c(=O)c3cc(F)ccc3sc12,41.7%

# Tested on: UO-31 renal
# Assay: as above
# Conditions: 10 µM unless noted
row,Structure (SMILES),growth
1,O=c1nc2sc3nc4ccccc4cc3cc-2s1,117%
2,O=c1c(-c2nc3ccccc3[nH]2)cc2ccccc2n1Cc1cn(Cc2ccc(N3CCOCC3)cc2)nn1,74.8%
3,COC(=O)/C(CCC=C(C)C)=C1\[C@@H](OC(C)=O)C[C@@]2(C)[C@H]1CC(=O)[C@H]1[C@@]3(C)CC[C@H](NCc4ccccc4)[C@@H](C)[C@@H]3CC[C@@]12C,69.9%
4,S=C1CCCC(=S)N1,87.8%
5,CCCCC1COc2cccc3c2N1C=C/C3=C\C(=O)N(C)c1ccccc1 (stereo not drawn),59.3%
6,O=C(Nc1ccc(N2CCNCC2)cc1)c1[nH]ncc1Nc1cc(Oc2ccccc2)ncn1,-13.1% (active)
7,COc1cc(C2CC(c3ccc(Nc4nc(NCCO)nc(N5CCOCC5)n4)cc3)=NN2c2cc(Cl)cc(Cl)c2)cc(OC)c1OC (stereo not drawn),42%
8,Cc1ccc2sc3c(NCCCNCCO)nc4ccccc4c3c(=O)c2c1,48.6%
9,Nc1nc(N)c2c(n1)NC1(C=C(O)c3ccccc31)C1=C(N2)c2ccccc2C1=O (stereo not drawn),77.1%
10,O=C(c1nc2ccccc2[nH]1)C1[C@@H](c2cccc(O)c2)C2CC3CCCCC3N2[C@@]12C(=O)Nc1cc(Cl)ccc12 (stereo partly drawn),33.5%
11,Clc1ccc(COc2ccc(Nc3ncnc4onc(-c5ccccc5)c34)cc2)cc1,90.5%
12,CC1(O)COCCCCOc2c(CN)cccc2NC(=O)c2nc(cnc2N)-c2ccc(cc2)S(=O)(=O)C(C)(C)C1 (stereo not drawn),-97.5% (active)
13,O=c1c2cc(F)ccc2sc2c(NCCN3CCCC3)nc3ccccc3c12,45.3%
14,COc1ccc(-c2nocc2-c2cccs2)cc1,88.2%
15,Cn1c2c(c(=O)[nH]c1=O)NC1=C(C(=O)c3ccccc31)C1(C=C(O)c3ccccc31)N2 (stereo not drawn),77.6%
16,Cc1c(-c2noc(-c3ccc([N+](=O)[O-])cc3)n2)no[n+]1[O-],78.4%
17,O=C(Nc1ccc(N2CCNCC2)cc1)c1[nH]ncc1Nc1ncnc2sc3c(c12)CCC3,-85.6% (active)
18,COC(=O)/C(CCC=C(C)C)=C1\[C@@H](OC(C)=O)C[C@@]2(C)[C@H]1CC(=O)N[C@H]1[C@@]3(C)CCNC(=O)[C@@H](C)[C@@H]3CC[C@@]12C,81.9%
19,O=C(Nc1ncc(Cc2cccc(C(F)(F)F)c2)s1)C1COc2ccccc2O1 (stereo not drawn),73.7%
20,CCN1C(=O)N(CC)C2Nn3c(s/c(=C\c4ccccc4F)c3=O)=NC21 (stereo not drawn),65.8%

row,Structure (SMILES),growth
1,O=C1/C(=C/c2cccc(O)c2)COc2ccc(O)cc21,79.6%
2,O=C(NCc1ccco1)C1CN(c2ccc(Cl)cc2)N(c2ccc(Cl)cc2)C1=O (stereo not drawn),42.7%
3,CC(=O)c1ccc(NC(=O)Nc2ccc(S(=O)(=O)Nc3ccc(Cl)nn3)cc2)cc1,78.5%
4,O=C(/C=C/c1ccc(Cl)cc1)c1ccc(Nc2nc(NCCO)nc(N3CCOCC3)n2)cc1,56%
5,CN(O)c1nc(N(C)O)nc(N2CCOCC2)n1,12.7%
6,C1CCN(c2nc(N3CCCCC3)nc(N3CCOCC3)n2)CC1,99.5%
7,Cn1nc(C(F)(F)F)c(-c2ccc(Cl)c(C(F)(F)F)c2)c1-c1ccc(OCc2ccc(Cl)cc2)cc1O,-6.34% (active)
8,CC/C=C\C[C@H](O)C/C=C1/C(=O)C=C[C@@H]1C/C=C\CCCC(=O)OCCS(=O)(=O)c1ccccc1,70.4%
9,O=C(/C=C/c1ccc(F)cc1)c1ccc(Nc2nc(NCCO)nc(Nc3ccc(Cl)cc3)n2)cc1,70.7%
10,COc1cc(C2C3=C(COC3=O)N(CCO)c3cc4c(cc32)OCCO4)cc(OC)c1O (stereo not drawn),60.3%
11,COc1cc2nc(NC3CCCC3)nc(NC3CCN(C(C)C)CC3)c2cc1OC,79.5%
12,CCCCC1CCc2cccc3c(SCC(=O)N(C)c4ccc(Cl)cc4)cc[n+]1c23 (stereo not drawn),103%
13,CC(=O)c1ccc(Nc2nc(NCCO)nc(Nc3ccc(Cl)cc3)n2)cc1,81.3%
14,NC1C(N)C(N)C1N (stereo not drawn),77.9%
15,Cc1ccc2cccc(Oc3ccc(Nc4ncnc5onc(-c6ccccc6)c45)cc3)c2n1,55.6%
16,COc1cc(C=C2C(=O)N(C)C(=O)N(C)C2=O)cc(CN2CCCCC2)c1O,75.4%
17,COc1cc2nc(-c3cnc(N(C)C)nc3)nc(NC3CCN(Cc4ccccc4)CC3)c2cc1OC,-81.2% (active)
18,COc1ccc(CCN2C(=O)CCSC2=S)cc1OC,79.2%
19,NCCCNc1nc2ccccc2c2c(=O)c3cc(F)ccc3sc12,23%
